Test results reported in PubChem BioAssay (Tox21).
Inconclusive results are not listed. Entries that show only a call come without a potency. Calls of active or inactive are those of the source. Unless noted, the call rests on the fitted dose curve.

Experiments:
[1] = Nuclear factor erythroid 2-related factor 2/antioxidant responsive element (Nrf2/ARE) small molecule agonists: qHTS cell viability counter screen in human keratinocytes (AID 1919968; active means well fitted curve in the direction sought with a large enough effect in the repeat runs; an effect the other way counts as inactive or inconclusive; further: nearly all actives have a fitted effect of over 55% in size; further: potency means the concentration at half of the fitted maximal effect)
Summary of the method: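 Parallel cytotoxicity read: KeratinoSens HaCaT cells, compound treatment 23 h, viability by CellTiter-Fluor fluorescence 1 h post-reagent.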

[2] = Nuclear factor erythroid 2-related factor 2/antioxidant responsive element (Nrf2/ARE) small molecule agonists: luciferase reporter gene qHTS assay in human keratinocytes (AID 1919969); further: nearly all actives have a fitted effect of over 35% in size; further: potency means the concentration at half of the fitted maximal effect
[3] = biological target: Gonadotropin-releasing hormone receptor (Homo sapiens) (UniProt P30968); assay: Human gonadotropin-releasing hormone receptor (GnRHR) small molecule agonists, calcium flux assay in GnRHR-HEK293 cells (AID 1920063); further: nearly all actives have a fitted effect of over 35% in size; further: potency means the concentration at half of the fitted maximal effect
Gonadotropin-releasing hormone receptor (Homo sapiens), sequence (P30968 whole entry, looked up): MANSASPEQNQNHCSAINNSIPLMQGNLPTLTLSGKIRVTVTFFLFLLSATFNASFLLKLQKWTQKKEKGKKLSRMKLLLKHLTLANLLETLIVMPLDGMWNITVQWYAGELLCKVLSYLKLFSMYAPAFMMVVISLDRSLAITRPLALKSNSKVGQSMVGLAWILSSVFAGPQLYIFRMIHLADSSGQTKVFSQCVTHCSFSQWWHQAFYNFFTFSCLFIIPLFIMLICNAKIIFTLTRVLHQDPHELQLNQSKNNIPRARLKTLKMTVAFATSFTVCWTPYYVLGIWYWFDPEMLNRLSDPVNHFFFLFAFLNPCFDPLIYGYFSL
Summary of the method: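 Calcium flux, agonist mode, human GnRHR stably integrated in HEK293; dye 1 h at 37 C before compound; Ex/Em=480/540 kinetic read, 3 min; 15 concentrations, triplicate.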

[4] = biological target: KiSS-1 receptor (Homo sapiens) (UniProt Q969F8); assay: Human kisspeptin (KISS1R) small molecule agonists, calcium flux assay in KISS1R-HEK293 cells (AID 1920064; active means well fitted curve in the direction sought with a large enough effect in the repeat runs; an effect the other way counts as inactive or inconclusive)
KiSS-1 receptor (Homo sapiens), sequence (Q969F8 whole entry, looked up): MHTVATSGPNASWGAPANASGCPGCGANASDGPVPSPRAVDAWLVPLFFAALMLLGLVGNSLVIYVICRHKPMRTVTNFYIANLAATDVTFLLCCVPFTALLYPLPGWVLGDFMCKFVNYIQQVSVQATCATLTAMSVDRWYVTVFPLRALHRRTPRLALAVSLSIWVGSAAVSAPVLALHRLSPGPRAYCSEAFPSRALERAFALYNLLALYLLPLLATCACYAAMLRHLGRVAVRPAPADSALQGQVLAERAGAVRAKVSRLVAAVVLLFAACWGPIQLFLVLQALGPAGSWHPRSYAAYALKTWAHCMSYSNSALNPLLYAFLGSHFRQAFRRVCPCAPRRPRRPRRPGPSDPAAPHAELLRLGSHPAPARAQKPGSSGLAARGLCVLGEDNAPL
Summary of the method: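 Triplicate 15-concentration series were applied to dye-loaded human KISS1R HEK293 cells, and agonist-evoked calcium fluorescence was captured for 3 min.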

[5] = G protein-coupled receptor (GPCR) small molecule agonists, calcium flux assay: HEK293 wild type cell line counter screen (AID 1920065)
Summary of the method: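 Non-specific calcium responders were flagged by adding DMSO-dissolved compounds to dye-loaded cells and reading 480/540 nm fluorescence each second for 3 min; ATP served as positive control.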

[6] = p53 small molecule agonists, cell-based qHTS assay with human liver microsomes (AID 1963577); further: potency means the concentration at half of the fitted maximal effect;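 on activation: p53 response element beta-lactamase reporter cells with liver microsomes plus NADPH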
Summary of the method: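 Metabolically competent format: test substances, human liver microsomes and NADPH (both 0.5 mg/mL final) incubated with p53RE-bla cells 16 h at 37 C. Beta-lactamase reporter signal then quantified by fluorescence.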

[7] = p53 small molecule agonists, cell-based qHTS assay with rat liver microsomes (AID 1963578)
Summary of the method: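 Each plate received p53RE-bla cells, then compound, then rat liver microsomes and NADPH (both 0.5 mg/mL final). Plates were held 16 h at 37 C, and beta-lactamase activity was detected with LiveBLAzer over 2 h.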

[8] = p53 small molecule agonists, cell-based qHTS assay with human liver microsomes: qHTS cell viability counter screen (AID 1963579); further: nearly all actives have a fitted effect of over 45% in size; further: potency means the concentration at half of the fitted maximal effect
Summary of the method: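 Tox21 library compounds, delivered from DMSO stocks, were tested on p53RE-bla cells together with 0.5 mg/mL human liver microsomes and 0.5 mg/mL NADPH (final) over 16 h at 37 C; CellTiter-Glo luminescence served as the cytotoxicity measure.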

[9] = p53 small molecule agonists, cell-based qHTS assay with rat liver microsomes: qHTS cell viability counter screen (AID 1963580); further: nearly all actives have a fitted effect of over 45% in size
Summary of the method: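 Cytotoxicity counter screen: intracellular ATP read by CellTiter-Glo luminescence in the p53 reporter wells. HCT-116 p53RE-bla cells were treated for 16 h at 37 C alongside rat liver microsomes and NADPH, each 0.5 mg/mL final.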

[10] = p53 small molecule agonists, cell-based qHTS assay (AID 1963582; active means well fitted activation curve with a large enough effect in the signal ratio in the repeat runs, not every such curve was filed as active; the % refers to the signal ratio)
Summary of the method: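 Beta-lactamase reporter cells (p53RE-bla) treated with compounds for 16 h at 37 C; FRET substrate, 2 h, room temperature; fluorescence intensity.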

[11] = biological target: Muscarinic acetylcholine receptor M1 (Homo sapiens) (UniProt P11229); assay: Cholinergic receptor muscarinic 1 (CHRM1) small molecule antagonists, cell-based qHTS assay (AID 1963588); further: nearly all actives have a fitted effect of over 40% in size; further: potency means the concentration at half of the fitted maximal effect
Muscarinic acetylcholine receptor M1 (Homo sapiens), sequence (P11229 whole entry, looked up): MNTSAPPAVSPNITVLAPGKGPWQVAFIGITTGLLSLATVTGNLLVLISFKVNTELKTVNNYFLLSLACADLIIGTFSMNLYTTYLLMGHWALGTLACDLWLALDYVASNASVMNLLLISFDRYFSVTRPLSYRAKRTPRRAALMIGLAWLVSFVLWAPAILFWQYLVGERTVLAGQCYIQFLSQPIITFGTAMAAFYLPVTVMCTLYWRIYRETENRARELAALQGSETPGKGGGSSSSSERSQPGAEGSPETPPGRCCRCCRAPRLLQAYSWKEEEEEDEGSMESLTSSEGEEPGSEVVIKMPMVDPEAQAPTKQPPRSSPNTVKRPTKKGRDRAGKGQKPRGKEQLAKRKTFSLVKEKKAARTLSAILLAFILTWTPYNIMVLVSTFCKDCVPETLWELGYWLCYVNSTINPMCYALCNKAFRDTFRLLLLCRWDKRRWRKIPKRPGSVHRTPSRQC
Summary of the method: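 Compounds were tested at 15 concentrations in three independent runs. Dye-loaded CHRM1-CHO cells were exposed 5 min at room temperature before stimulation by acetylcholine added at 50nM. Intracellular calcium was read kinetically on FDSS for 3 min.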

[12] = biological target: Muscarinic acetylcholine receptor M1 (Homo sapiens) (UniProt P11229); assay: Cholinergic receptor muscarinic 1 (CHRM1) small molecule agonists, cell-based qHTS assay (AID 1963589); further: nearly all actives have a fitted effect of over 35% in size
Summary of the method: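 qHTS, 15-point titration, 3 independent runs: compounds pin-transferred onto dye-loaded CHRM1-CHO cells (human M1), calcium fluorescence followed every second to detect agonism.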

[13] = cAMP Responsive Elements (CRE) small molecule agonists, cell-based qHTS assay (AID 1963590)
Summary of the method: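 Quantitative HTS for CRE agonists: HEK 293T CRE-bla cells, overnight plating, 3 h compound incubation at 37 C/5% CO2, then 2 h room-temperature LiveBLAzer B/G FRET substrate loading.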

[14] = cAMP Responsive Elements (CRE) small molecule antagonists, cell-based qHTS assay (AID 1963591; active means well fitted inhibition curve with a large enough effect in the signal ratio in the repeat runs, not every such curve was filed as active; the % refers to the signal ratio)
Summary of the method: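 Fluorescence intensity from cleaved LiveBLAzer B/G substrate (2 h, room temperature) quantified CRE-bla activity in HEK 293T cells exposed 3 h to compound with 0.25 uM final NKH477.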

[15] = biological target: D(2) dopamine receptor (Homo sapiens) (UniProt P14416); assay: Dopamine D2 receptor (DRD2) small molecule agonists, cell-based qHTS assay (AID 1963594); further: nearly all actives have a fitted effect of over 35% in size; further: potency means the concentration at half of the fitted maximal effect
D(2) dopamine receptor (Homo sapiens), sequence (P14416 whole entry, looked up): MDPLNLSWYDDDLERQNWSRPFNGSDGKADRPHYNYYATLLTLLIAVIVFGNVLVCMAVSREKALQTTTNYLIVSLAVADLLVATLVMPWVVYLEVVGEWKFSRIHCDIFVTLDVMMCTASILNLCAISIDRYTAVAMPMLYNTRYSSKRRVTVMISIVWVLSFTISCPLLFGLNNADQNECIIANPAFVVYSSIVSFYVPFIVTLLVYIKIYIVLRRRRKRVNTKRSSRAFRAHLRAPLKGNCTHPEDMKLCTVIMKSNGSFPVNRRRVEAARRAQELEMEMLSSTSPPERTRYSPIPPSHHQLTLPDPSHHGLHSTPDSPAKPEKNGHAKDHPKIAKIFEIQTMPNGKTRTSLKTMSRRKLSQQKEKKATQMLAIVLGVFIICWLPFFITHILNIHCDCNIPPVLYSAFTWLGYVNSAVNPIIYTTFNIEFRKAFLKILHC
Summary of the method: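 cAMP accumulation in DRD2-HEK293 cells measured by HTRF after 1 h detection; compounds added 10 min before NKH477 (200nM […]) forskolin-analogue stimulation, 30 min at room temperature, with Ro20-1724 present at 0.1 mM final.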

[16] = biological target: 5-hydroxytryptamine receptor 2A (Homo sapiens) (UniProt P28223); assay: 5-hydroxytryptamine receptor 2A (HTR2A) small molecule antagonists, cell-based qHTS assay (AID 1963586); further: nearly all actives have a fitted effect of over 45% in size
5-hydroxytryptamine receptor 2A (Homo sapiens), sequence (P28223 whole entry, looked up): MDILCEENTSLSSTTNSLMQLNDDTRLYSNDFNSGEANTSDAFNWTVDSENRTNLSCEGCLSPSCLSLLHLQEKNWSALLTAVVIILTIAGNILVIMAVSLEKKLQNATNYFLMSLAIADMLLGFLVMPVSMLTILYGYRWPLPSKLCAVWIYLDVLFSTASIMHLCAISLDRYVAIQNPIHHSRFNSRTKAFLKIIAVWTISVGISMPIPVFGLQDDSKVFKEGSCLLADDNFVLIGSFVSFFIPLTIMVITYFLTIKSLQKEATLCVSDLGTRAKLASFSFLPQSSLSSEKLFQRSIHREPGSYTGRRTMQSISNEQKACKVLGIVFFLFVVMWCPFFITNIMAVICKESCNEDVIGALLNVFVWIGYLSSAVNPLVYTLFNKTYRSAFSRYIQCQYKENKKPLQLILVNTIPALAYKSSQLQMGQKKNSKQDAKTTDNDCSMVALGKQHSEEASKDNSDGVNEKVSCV
Summary of the method: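 CHO cells stably expressing human HTR2A were plated for 18 h at 37 C, then loaded with calcium dye for 1 h. Compounds were preincubated 5 min at room temperature before DOI (4 nM solution) was added. Kinetic fluorescence was read for 3 min.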

[17] = biological target: Beta-2 adrenergic receptor (Homo sapiens) (UniProt P07550); assay: Adrenergic beta2 receptor (ADRB2) small molecule antagonists, cell-based qHTS assay (AID 1963592); further: nearly all actives have a fitted effect of over 50% in size; further: potency means the concentration at half of the fitted maximal effect
Beta-2 adrenergic receptor (Homo sapiens), sequence (P07550 whole entry, looked up): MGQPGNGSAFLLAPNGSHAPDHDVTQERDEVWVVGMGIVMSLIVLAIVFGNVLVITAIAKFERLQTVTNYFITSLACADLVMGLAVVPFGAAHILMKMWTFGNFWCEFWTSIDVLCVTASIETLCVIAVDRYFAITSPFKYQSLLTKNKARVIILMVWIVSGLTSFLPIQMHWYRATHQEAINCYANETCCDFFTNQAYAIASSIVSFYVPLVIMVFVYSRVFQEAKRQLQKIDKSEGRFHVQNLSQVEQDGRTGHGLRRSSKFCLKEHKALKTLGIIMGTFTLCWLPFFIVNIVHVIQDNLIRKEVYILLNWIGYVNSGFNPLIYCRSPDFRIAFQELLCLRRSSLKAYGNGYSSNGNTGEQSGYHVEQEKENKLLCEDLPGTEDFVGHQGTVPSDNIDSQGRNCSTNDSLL
Summary of the method: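 Assay format: CHO-ADRB2 cells, 18-20hr seeding at 37C/5% CO2, then compound plus 1nM isoproterenol agonist mix for 0.5hr RT. Homogeneous time-resolved fluorescence cAMP detection after 1hr, expressed as 665/615 nm ratio.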

[18] = biological target: D(2) dopamine receptor (Homo sapiens) (UniProt P14416); assay: Dopamine D2 receptor (DRD2) small molecule antagonists, cell-based qHTS assay (AID 1963595; active means well fitted inhibition curve with a large enough effect in the signal ratio in the repeat runs, with a control signal flat; the % refers to the signal ratio)
Summary of the method: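 Stable D2 receptor HEK293 line, 24 h after seeding. Compound preincubated 10 min, then quinpirole (12 nM) with forskolin analogue NKH477 (200 nM), 30 min, room temperature. Detection by time-resolved FRET of cAMP.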

[19] = p53 small molecule agonists, cell-based qHTS assay: qHTS cell viability counter screen (AID 1963581); further: nearly all actives have a fitted effect of over 45% in size
Summary of the method: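 Multiplexed with the reporter read, a CellTiter-Glo step (30 min, room temperature) gauges ATP-based viability of HCT-116 p53RE-bla cells after 16 h compound incubation at 37 C.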

[20] = biological target: 5-hydroxytryptamine receptor 2A (Homo sapiens) (UniProt P28223); assay: 5-hydroxytryptamine receptor 2A (HTR2A) small molecule agonists, cell-based qHTS assay (AID 1963587); further: nearly all actives have a fitted effect of over 30% in size; further: potency means the concentration at half of the fitted maximal effect
Summary of the method: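 Kinetic calcium-flux fluorescence (2 min, 1 sec intervals) after compound addition in agonist mode. HTR2A-CHO cells were cultured 18 h, then dye-loaded 1 h at 37 C.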

| Compound | Potency [1] | Potency [2] | Potency [3] | Potency [4] | Potency [5] | Potency [6] | Potency [7] | Potency [8] | Potency [9] | Potency [10] | Potency [11] | Potency [12] | Potency [13] | Potency [14] | Potency [15] | Potency [16] | Potency [17] | Potency [18] | Potency [19] | Potency [20] |
| --- | --- | --- | --- | --- | --- | --- | --- | --- | --- | --- | --- | --- | --- | --- | --- | --- | --- | --- | --- | --- |
| O=C(CCCN1CCC2(CC1)C(=O)NCN2c1ccccc1)c1ccc(F)cc1 | inactive | inactive | 6.01 µM (active) | inactive | inactive | inactive | inactive | inactive | inactive | inactive | inactive | inactive | inactive | inactive | inactive | – | – | – | – | – |
| CC(=O)CN(CC(C)=O)N=O | inactive | inactive | inactive | inactive | inactive | inactive | inactive | inactive | inactive | inactive | inactive | – | inactive | inactive | inactive | inactive | inactive | inactive | – | – |
| COC(=O)c1ccccc1S(=O)(=O)NC(=O)Nc1nc(C)nc(OC)n1 | inactive | inactive | inactive | inactive | inactive | inactive | inactive | inactive | – | inactive | inactive | inactive | inactive | – | inactive | inactive | inactive | inactive | inactive | inactive |
| Oc1c(Br)c(Br)c(Br)c(Br)c1Br | 30.8 µM (active) | inactive | inactive | inactive | inactive | inactive | inactive | 23.1 µM (active) | inactive | inactive | 30 µM (active) | inactive | – | – | inactive | – | inactive | inactive | – | – |
| CC(c1ccccc1)(c1ccc(O)cc1)c1ccc(O)cc1 | 43.3 µM (active) | inactive | inactive | inactive | inactive | inactive | inactive | 45.8 µM (active) | – | – | inactive | inactive | – | inactive | inactive | inactive | 61.1 µM (active) | inactive | inactive | 49 µM (active) |
| CCC[N+](CCC)(CCC)CCC | inactive | inactive | inactive | inactive | inactive | inactive | inactive | inactive | – | inactive | inactive | inactive | inactive | inactive | inactive | inactive | inactive | inactive | inactive | inactive |
| CNP(=O)(OC)Oc1ccc(C(C)(C)C)cc1Cl (centres undefined) | inactive | 48.6 µM (active) | inactive | inactive | inactive | 3.24 µM (active) | – | inactive | inactive | inactive | inactive | inactive | inactive | inactive | – | inactive | inactive | inactive | inactive | inactive |
| COc1cc(CC(C)N)c(OC)cc1Br (centres undefined) | inactive | inactive | inactive | inactive | inactive | inactive | inactive | – | – | inactive | 17.3 µM (active) | – | – | inactive | 20 µM (active) | inactive | – | inactive | inactive | – |
| CCN1CCCC1CNC(=O)C(O)(c1ccccc1)c1ccccc1 (centres undefined) | inactive | inactive | inactive | inactive | inactive | inactive | inactive | – | inactive | inactive | 0.0918 µM (active) | inactive | inactive | – | inactive | – | – | inactive | inactive | 2.68 µM (active) |
| OC(c1ccccc1)(c1ccccc1)C1CCNCC1 | inactive | inactive | inactive | inactive | inactive | inactive | inactive | – | inactive | inactive | 4.6 µM (active) | inactive | inactive | inactive | inactive | – | inactive | inactive | inactive | – |
| O=c1[nH]c2cc(Cl)ccc2n1C1CCNCC1 | inactive | inactive | inactive | inactive | inactive | inactive | inactive | – | inactive | inactive | inactive | inactive | inactive | inactive | inactive | inactive | – | inactive | inactive | inactive |
| CCC(COC(=O)c1cc(OC)c(OC)c(OC)c1)(c1ccccc1)N(C)C (centres undefined) | inactive | inactive | inactive | inactive | inactive | inactive | inactive | – | inactive | inactive | inactive | inactive | – | – | inactive | inactive | inactive | inactive | inactive | – |
| O=[N+]([O-])c1cc([N+](=O)[O-])c2ccccc2c1 | inactive | 17.2 µM (active) | inactive | inactive | inactive | inactive | inactive | – | – | inactive | – | – | – | – | inactive | – | inactive | – | – | inactive |
| ClC(Cl)C(Cl)Cl | inactive | inactive | inactive | inactive | inactive | inactive | – | inactive | inactive | inactive | inactive | inactive | inactive | inactive | inactive | inactive | inactive | inactive | inactive | inactive |
| CCOC(=O)C(Cl)Cc1cc(-n2nc(C)n(C(F)F)c2=O)c(F)cc1Cl (centres undefined) | inactive | inactive | inactive | inactive | inactive | inactive | inactive | – | inactive | – | inactive | inactive | – | – | – | inactive | inactive | inactive | inactive | inactive |
| CCN(CC)c1c([N+](=O)[O-])cc(C(F)(F)F)c(N)c1[N+](=O)[O-] | inactive | inactive | inactive | inactive | inactive | inactive | inactive | – | inactive | inactive | – | inactive | – | – | inactive | – | – | inactive | inactive | inactive |
